Measurements: PubChem BioAssay (NCI)
About 83,000 compounds went through this panel and 20% of them were active in at least one assay; those are over-represented in the sample as a whole.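 For each line, cells grew in 96-well plates with the test compound present at a single concentration for 48 hours.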 Values without a mark were called inactive. The source made the active and inactive calls. Rule for the calls: active = growth percent below 10; inactive = the rest.

Assays:
Experiment in all cases: NCI-60 one-dose screen, 48 h (100 = growth as untreated, 0 = no growth, -100 = all killed)
Conditions in all cases: 10 µM unless noted
[1] = tested on: NCI-H23 lung
[2] = tested on: NCI-H322M lung
[3] = tested on: HOP-62 NSCLC
[4] = tested on: NCI-H460 lung
[5] = tested on: HOP-92 NSCLC
[6] = tested on: NCI-H522 lung
[7] = tested on: A549/ATCC NSCLC
[8] = tested on: 786-0 renal
[9] = tested on: DU-145 prostate
[10] = tested on: K-562 leukemia
[11] = tested on: MALME-3M melanoma
[12] = tested on: MDA-MB-231 breast
[13] = tested on: RXF 393 renal
[14] = tested on: SF-268 CNS
[15] = tested on: SF-295 CNS
[16] = tested on: SF-539 CNS
[17] = tested on: UACC-257 melanoma
[18] = tested on: M14 melanoma
[19] = tested on: HCT-15 colon

| Structure (SMILES) | growth [1] [%] | growth [2] [%] | growth [3] [%] | growth [4] | growth [5] | growth [6] | growth [7] [%] | growth [8] | growth [9] | growth [10] | growth [11] | growth [12] | growth [13] | growth [14] | growth [15] [%] | growth [16] | growth [17] | growth [18] | growth [19] |
| --- | --- | --- | --- | --- | --- | --- | --- | --- | --- | --- | --- | --- | --- | --- | --- | --- | --- | --- | --- |
| COc1cc(/C=C/C(=O)c2ccc(Nc3nc(NCCO)nc(N4CCOCC4)n3)cc2)cc(OC)c1OC | 15.7 | 30.9 | 34.3 | -20.8% (active) | 39.7% | 24.1% | 14.4 | 16.9% | 17.9% | 10.7% | 40% | 32.9% | 6.75% (active) | 17.5% | 66.6 | -5.44% (active) | 48.8% | 26.8% | 2.16% (active) |
| O=C(Cn1cc(COc2ncnc3c2cnn3-c2ccccc2)nn1)Nc1ccccn1 | 96.6 | 93.6 | 91.5 | 101% | 75.2% | 87.6% | 94.2 | 104% | 101% | 96.7% | 94.5% | 85.2% | 112% | 92.9% | 102 | 89.1% | 98.4% | 97.4% | 101% |
| COc1cccc(/C(C#N)=C/c2nc3c(N4CCOCC4)nc(Cl)nc3n2C)c1 | 25.6 | 63.4 | 35.2 | 17.4% | -66.3% (active) | -64.7% (active) | 29.2 | -69.4% (active) | -77.6% (active) | 0.802% (active) | -45.2% (active) | -68.9% (active) | -84.9% (active) | -24.4% (active) | 85.7 | -20.2% (active) | -57.6% (active) | -54.3% (active) | -46.4% (active) |
| CCCCN1CCN(c2ccc3nc(-c4ccc5nc(-c6ccc(OCC)cc6)[nH]c5c4)[nH]c3c2)CC1 | 64.1 | 82.4 | 46.2 | 75.9% | 95.9% | 68.8% | 86.5 | 75.3% | 68.7% | -29.1% (active) | 36% | 111% | 36.9% | 77.1% | 48.7 | 67.9% | 68.2% | 32.7% | 16.6% |
| CNC(=O)c1cc(Oc2ccc(CC(=O)Nc3cc(C(C)(C)C)cn3C)cc2)ccn1 | 50.2 | 93 | 56 | 74.8% | 84% | 75.1% | 68.9 | 89.7% | 93.9% | 35.5% | 50.6% | 67.8% | 105% | 86.4% | 45.4 | 68.3% | 56.5% | 84.7% | 93.8% |
| Cc1sc2ncn(CC(=O)Nc3ccc(S(N)(=O)=O)cc3)c(=O)c2c1C | 102 | 96.8 | 101 | 105% | 102% | 92.5% | 98 | 101% | 112% | 103% | 102% | 102% | 114% | 97.9% | 104 | 96% | 97.7% | 114% | 102% |
| COc1ccccc1C1=C(Br)C(=O)c2nc(C)ccc2C1=O | 93.4 | 100 | 106 | 99.4% | 86.3% | -38% (active) | 109 | 104% | 109% | 65% | 62.4% | 96.6% | 102% | 97.5% | 98.6 | 105% | 99.6% | 93.7% | 96.7% |
